DT40 TDP1 no CPT: qHTS for Inhibitors of human tyrosyl-DNA phosphodiesterase 1 (TDP1): qHTS in cells in absence of CPT | DT40 Tdp1-/- hTDP1 cells, no CPT, ATP luminescence, 48 h | Potency, µM (series often up to 46.2 µM), actives largely listed as inhibitors | actives 15% (n = 420,000); also: nearly all actives have a fitted effect of over 55% in size
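A cellular qHTS used chicken DT40 cells lacking endogenous Tdp1 but carrying stably transfected human TDP1. Compounds were applied without camptothecin, and cell growth kinetics were judged by ATP-dependent luminescence after ≥48 hr.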
DT40 TDP1 CPT: growth inhibition of DT40 Tdp1-/-;hTDP1 cells with camptothecin (screen for TDP1 inhibitors). chicken DT40 Tdp1-/-;hTDP1 cells + 20 nM CPT, ATP luminescence, 48 h. Potency, µM (highest dose often 46.2 µM), most hits filed as inhibitors. actives 12% (n = 420,000); also: nearly all actives have a fitted effect of over 55% in size
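Chicken DT40 Tdp1-/- cells complemented with human TDP1, 400 cells/well, exposed to compounds plus 20 nM camptothecin for at least 48 h at 37 C; viability read as ATP content by CellTiter-Glo luminescence.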
RORg inh: inhibitors of mouse ROR gamma transcriptional activity; Drosophila S2 Gal4-RORgamma UAS-luciferase reporter, 20 h; P51450; Potency, µM (series often up to 53.6 µM), hits mostly inhibitors; AID 2551; actives 5.4% (n = 310,000); also: nearly all actives have a fitted effect of over 60% in size
Target sequence (P51450 whole entry, looked up, the tested form may be a part): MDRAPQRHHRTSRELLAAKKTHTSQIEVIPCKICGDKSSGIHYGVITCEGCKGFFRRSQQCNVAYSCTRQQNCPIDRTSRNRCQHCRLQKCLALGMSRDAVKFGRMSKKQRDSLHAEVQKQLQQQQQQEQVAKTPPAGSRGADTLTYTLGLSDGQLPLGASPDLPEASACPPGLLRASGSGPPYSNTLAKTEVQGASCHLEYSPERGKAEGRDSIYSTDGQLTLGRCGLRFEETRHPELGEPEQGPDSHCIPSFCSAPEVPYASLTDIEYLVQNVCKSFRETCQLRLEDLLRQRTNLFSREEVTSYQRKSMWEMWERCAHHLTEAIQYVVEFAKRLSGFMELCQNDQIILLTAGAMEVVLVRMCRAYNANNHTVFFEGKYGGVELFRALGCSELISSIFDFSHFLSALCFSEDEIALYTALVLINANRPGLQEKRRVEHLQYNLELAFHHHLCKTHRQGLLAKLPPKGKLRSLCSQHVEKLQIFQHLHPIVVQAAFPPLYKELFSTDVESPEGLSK
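Stable Schneider cell line, Gal4 DNA-binding domain fused to ROR gamma, UAS-luciferase. Cmpd 1 hr RT → CuSO4 700 uM final → 20 hr RT → luciferase reagent 10 min → luminescence.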
TDP1 inh: inhibitors of human tyrosyl-DNA phosphodiesterase TDP1 | recombinant TDP1, AlphaScreen DNA substrate cleavage | Potency, µM (doses to about 130 µM), hits mostly inhibitors | actives 0.28% (n = 350,000) | Q9NUW8; also: nearly all actives have a fitted effect of over 40% in size
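Compounds were preincubated with Tdp1 (1 nM final) for 15 min at room temperature before substrate (15 nM final) started a 5 min reaction; beads (10 ug/ml final) were then added for 10 min before AlphaScreen detection.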
Gal4-VP16 FLuc: Gal4-VP16 reporter inhibition counter-screen; AID 2546; Drosophila S2 Gal4-VP16 UAS-luciferase, luminescence, 20 h; actives 3.5% (n = 310,000); Potency, µM (doses to about 53.6 µM), usual class: inhibitors;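 also: Gal4-VP16 expression switched on by copper sulfate through the metallothionein promoter; nearly all actives have a fitted effect of over 50% in size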
Hits are given with their value; - = inactive; ? = inconclusive; . = no result shown; [ ] = dose if it differs, or a comment. Hits are enriched below; roughly 19% of the tested compounds scored in any of these assays. Calls follow the shape of the dose curve; as a rule, active = well fitted curve in the direction sought with a large enough effect; inconclusive = small, poorly fitted or top-dose-only effect, or another doubt; inactive = no such curve, though single readings can be large; an effect the other way counts as inactive or inconclusive.

SMILES	DT40 TDP1 no CPT	DT40 TDP1 CPT	RORg inh	TDP1 inh	Gal4-VP16 FLuc
CC1=C(C(=O)N2CCCC(C(=O)c3cccc4ccccc34)C2)OCCO1 (stereo not given)	16.4µM	?	?	-	12.6µM
Cc1cc(C)cc(N(CC(=O)NCc2ccccc2Cl)S(=O)(=O)c2c(C)noc2C)c1	23µM	?	.	-	.
CCOc1ccc(C(=O)N/N=C(\c2ccccc2)c2ccccn2)cc1	2.91µM	2.06µM	0.199µM	-	0.0562µM
CCc1nn(CC(=O)NC(C)CC)c(=O)c2cc3c(OC)cccc3n12 (stereo not given)	-	-	.	-	.
COC(=O)[C@@]12C[C@@H](CC(=O)NCc3cccc4ccccc34)C(=O)N(Cc3ccco3)C1=CCC(C)(C)C2	?	21µM	.	.	.
Cc1cc(=O)[nH]c(N=N/C(=N/Nc2ccc(O)cc2)c2ccccc2)n1	6.51µM	5.8µM	-	?	-
CC(=O)Nc1cccc(-c2nc3ccccc3n2C(C)C(=O)NC(C)(C)C)c1 (stereo not given)	-	?	.	.	.
CCOC(=O)c1ccc(NC(=O)CSc2c(C(C)C)cnc3c2c(=O)n(C)c(=O)n3C)cc1	-	-	.	-	.
COCCNC(=S)N/N=C(\C)c1ccc2cc(OC)ccc2c1	25.9µM	13µM	1µM	-	1µM
CCc1nc2ccc(C(=O)NCc3ccc(OC)cc3)cn2c1N(CCC(C)C)CCN(C)C	16.4µM	?	.	.	.
O=C(CSc1nnnn1C1CCCCC1)N1c2ccccc2Sc2ccccc21	20.6µM	?	-	-	-
Cc1ccccc1OCC(=O)Nc1ccc(C)c(S(=O)(=O)N2CCCCCC2)c1	?	?	.	-[0.505 µM]	.
COc1cccc(OCc2cc(C(=O)N(C)C3CCOCC3)no2)c1	-	-	-	-	-
O=C(/C=C/c1ccccn1)c1ccc(Br)cc1O	18.4µM	20.6µM	-	-	-
CCc1ccc(S(=O)(=O)NCc2nc3cccnc3n2Cc2cccc(OC)c2)cc1	?	?	.	-	.
Cc1c(C(=O)NCCC2=CCCCC2)oc2ccc(S(=O)(=O)N3CCOCC3)cc12	21µM	?	-	-	-
C[C@]12CC[C@H](O)CC1=CCC1C2CC[C@@]2(C)C1CC[C@@H]2NC(=O)[C@@H](N)Cc1ccccc1 (stereo not given in full)	21µM	?	.	-	.
COc1ccc(Cn2c(-c3ccccc3C)nc3c(c(=O)c4ccccc4n3C)c2=O)cc1	-	-	.	.	.
COC(=O)c1ccc(NC(=O)CC2C(=O)N(c3cccc(OC)c3)C(=O)N2Cc2cccs2)cc1 (stereo not given)	?	?	.	-	.
COc1cc([C@@H]2c3cc4c(cc3[C@H](O)C3COC(=O)[C@@H]32)OCO4)cc(OC)c1OC (stereo not given in full)	.	.	.	-	.
COc1ccc(C)c2sc(=NC(=O)c3ccc(C(C)=O)cc3)n(C)c12	?	15µM	-	-	-
COC(=O)C(NC(=O)CCc1c(C)nc2c(c(C)nn2-c2ccccc2)c1C)C(C)C (stereo not given)	16µM	16µM	-	-	-
Cc1cccc(C)c1N=Cc1c(O)n(-c2nccs2)c(=O)c2ccccc12	20.6µM	14.6µM	-	-	-
CN(C)S(=O)(=O)c1ccc(NC(=S)NC(=O)C2CCC2)cc1	-	-	?	-	-
CNC(=O)NC(=O)C(c1ccccc1)N(C)CC1COc2ccccc2O1 (stereo not given)	?	-	-	-	-
SMILES	DT40 TDP1 no CPT	DT40 TDP1 CPT	RORg inh	TDP1 inh	Gal4-VP16 FLuc
CCCn1c(N)c(C(=O)CSc2nnc3n2CCCCC3)c(=O)n(C)c1=O	-	-	.	-	.
CCOc1ccc(/C=C/C(=O)c2cccs2)cc1	?	27µM	22µM	-	-
Cc1cccc(N/N=C(\C(N)=O)C2=NC(C)(C)Cc3ccccc32)c1	26µM	?	-	-	-
CCCN1CCN(c2ncnc3sc(C(=O)Nc4ccc(C(C)C)cc4)c(C)c23)CC1	?	21µM	.	-	.
CN(C)NC(=S)NC(=O)C12CC3CC(CC(C3)C1)C2	8.2µM	4.1µM	1µM	-	2.8µM
CCN(CC)C(=O)c1cc2c(=O)n3cccc(C)c3nc2n1C	?	-	-	-	-
CCN(Cc1ccccc1)C(=O)c1c(-c2ccccc2Cl)noc1C	12µM	?	-	.	-
Cc1ccccc1Cn1c(CN2CCC(C(=O)NCc3cccnc3)CC2)cc2ccccc21	?	?	.	-	.
O=c1c2oc3ccccc3c2n(Cc2ccc(Cl)cc2)c(=O)n1Cc1ccc2c(c1)OCO2	-	-	.	-	.
COc1ccc(C(=O)COC(=O)C(C)N2C(=O)C3C4CCC(C4)C3C2=O)cc1 (stereo not given)	-	-	-	-	-
CN(C)CCNC(=O)c1cccc(-c2cnc3c(NC=O)cc(-c4ccc(C(=O)N5CCOCC5)cc4)cn23)c1	-	-	.	.	.
CN(C(=O)COC(=O)c1ccccc1SCC(=O)NC1CCCCCCC1)C1CCS(=O)(=O)C1 (stereo not given)	?	-	?	-	-
CCOC(=O)c1c(C)c(C(=O)Nc2ccc3c(c2)OCO3)c(C)n1C	-	-	?	-	-
Cc1ccc(S(=O)(=O)NCc2ccncc2)cc1C(=O)NCC(C)C	?	14.6µM	-	-	-
CN(C)C(C)(C)/C=C/C(O)(c1ccccc1)c1ccccc1	-	-	-	-	-
CCOc1ccc(C(=O)Nc2c(C(=O)N3CCN(c4ccccc4F)CC3)oc3ccccc23)cc1	-	?	.	-	.
Cc1cccc(-c2nc3ccccc3c(=O)n2NC(=O)/C=C/c2ccc([N+](=O)[O-])cc2)c1	-	-	?	-	-
Cc1cc(C)n(C(=O)CNC(=O)c2cccc(Cl)c2)n1	-	-	-	-	-
CC(=C\c1ccccc1)/C=C1/SC(=S)N(CCC(=O)Nc2ccccn2)C1=O	.	.	-	-	-
COCOCCn1cc(CN2CCS(=O)(=O)N(Cc3ccc(-c4ccc(Cl)cc4)cc3)C(C)C2=O)nn1 (stereo not given)	21µM	23µM	.	.	.
CCCCN1C(=O)C(NC(=O)c2ccc(C(C)(C)C)cc2)(C(F)(F)F)C(C(=O)OC)=C1C (stereo not given)	23µM	?	.	-	.
CCOc1cccc(Nc2nn(-c3ccc(OC(F)(F)F)cc3)nc2C(C)=O)c1	-	-	.	-	.
O=c1cc(-c2ccc(O)cc2)oc2cccc(O)c12	30µM	30µM	-	-	-
CCOc1ccc(CN2CCNC(=O)C2CC(=O)NC2CCCCCC2)cc1 (stereo not given)	-	-	-	-	-
CCOC(=O)c1c(NC(=O)CSc2cn(CCNC(=O)c3ccccc3F)c3ccccc23)sc2c1CCCC2	16µM	16µM	.	-	.
SMILES	DT40 TDP1 no CPT	DT40 TDP1 CPT	RORg inh	TDP1 inh	Gal4-VP16 FLuc
COc1cc(C(=O)NC(=S)Nc2nc(-c3ccc(F)cc3)cs2)cc(OC)c1OC	-	-	-	-	-
CCC(c1nnnn1Cc1cccs1)N1CCN(C2CCCC2)CC1 (stereo not given)	-	-	-	-	-
CN1C(C(=O)Nc2ccc(OC(F)(F)F)cc2)=CC(c2ccco2)=NS1(=O)=O	?	-	-	-	-
O=C(NC1CC(=O)N(c2ccc(Cl)cc2)C1)C1CCCCC1 (stereo not given)	-	-	.	-	.
COc1ccc(CN2CCC3CC2c2cc(-c4cccc(C)c4)ccc23)cc1 (stereo not given)	15µM	21µM	.	.	.
COc1ccc2c(c1)OC[C@H]1[C@H]2N2C(=O)c3cc(OC)c(OC)cc3NC(=O)[C@@]2(C)[C@H]1c1ccccc1	16µM	29µM	.	-	.
